# Values joined by “and” are separate entries in the source; they are usually repeats but may differ in a detail not shown here. Identical values can stand only once. Results filed as inconclusive are left out. Where a structure was tested more than once in an assay, its records may differ in their call. Active and inactive are the calls of the source. Calls follow the shape of the dose curve; as a rule, active = well fitted cell-killing curve with a large enough effect in the repeat runs; inconclusive = weak or mixed curves, or effect the other way; inactive = no such curve, though single readings can be large or run the other way.
# Assay: qHTS assay to identify small molecule agonists of the farnesoid-X-receptor (FXR) signaling pathway - cell viability counter screen (AID 743218); also: nearly all actives have a fitted effect of over 45% in size
# Details: FXR-bla HEK293T viability, CellTiter-Glo luminescence, 16 h; series mostly up to 62.6 µM; viability change, negative = cytotoxic: at the top concentration
# Excerpt: U.S. Tox21 Program National Center for Advancing Translational Sciences [NCATS] NIH Chemical Genomics Center [NCGC] U.S. Environmental Protection Agency [EPA] National Institutes of Environmental Health Sciences [NIEHS] National Toxicology Program [NTP] U.S. Food and Drug Administration [FDA] Tox21 Assay Overview: The farnesoid-X-receptor (FXR), a nuclear hormone receptor, is highly expressed in liver, intestine, kidney and adrenal cortex. Natural ligands of FXR are the bile acids (Cholic acid, Chenodeoxy cholic acid etc). FXR is an important regulator of diverse metabolic pathways, including the bile acid homeostasis, lipid and glucose metabolisms. FXR regulates the expression of target genes by binding either as a monomer or as a heterodimer with the retinoid X receptor (RXR). Numerous studies have reported that FXR exerts protective function during cholestasis, diabetes, liver regeneration, and cancer. To identify compounds that activate FXR signaling, GeneBLAzer FXR-UAS-bla HEK 293T cell line (Invitrogen, Carlsbad, CA) containing a beta-lactamase reporter gene under the control of a UAS response element was used to screen the Tox21 10K compound library. The cytotoxicity of the Tox21 compound library against the FXR-bla cell line was tested in parallel by measuring the cell viability using CellTiter-Glo assay in the same wells.
# Tox21 Assay Protocol Summary: FXR-bla cells were dispensed at 5000 cells/5uL/well in 1536-well black wall/clear bottom plates using a Multidrop Combi (Thermo Fisher Scientific, Waltham, MA) dispenser. After the assay plates were incubated at 37 C and 5% CO2 for 5 h, 23 nL of compounds dissolved in DMSO, positive controls or DMSO only was transferred to the assay plate by a Pintool station (Kalypsys, San Diego, CA). The assay plates were incubated at 37C for 16 h. After 1 uL of LiveBLAzerTM B/G FRET substrate was added using a Bioraptr Flying Reagent Dispenser (FRD) workstation (Beckman Coulter, Indianapolis, IN), the plates were incubated at room temperature for 2 h, and fluorescence intensity was measured by an Envision plate reader (PerkinElmer, Shelton, CT). For cell viability readout that measures cytotoxicity, 4uL/well of CellTiter-Glo reagent was added into the assay plates using a Bioraptr FRD. After 30 min incubation at room temperature, the luminescence intensity in the plates was measured using a ViewLux plate reader (PerkinElmer).
# % is scaled to controls: 0 for no effect and ±100 for the full control effect; potency is read from the fitted curve at half-maximal effect.
SMILES,"viability change, negative = cytotoxic",Potency
CCCCC/C=C/CC1CC(=O)OC1=O (stereo not given),-11.8% (inactive),–
COC(=O)[C@H]1[C@H]2C[C@@H]3c4[nH]c5cc(OC)ccc5c4CCN3C[C@H]2C[C@@H](OC(=O)c2cc(OC)c(OC)c(OC)c2)[C@@H]1OC,–,22.5 µM (active)
COc1ccc(Cc2cnc(N)nc2N)cc1OC,-14% (inactive),–
CN(C)c1ccc(C(=C2C=CC(=[N+](C)C)C=C2)c2ccccc2)cc1,–,437 nM (active) and 2.37 µM (active)
CC[C@@H](N)CO,-0.959% [at 81.1 µM] (inactive),–
CNCCC(Oc1ccc(C(F)(F)F)cc1)c1ccccc1 (stereo not given),–,21.6 µM (active)
O=C(O)c1cc(Cl)cc(Cl)c1,8.79% (inactive),–
O=C(O)CP(=O)(O)O,0.58% (inactive),–
CC[C@]1(O)C[C@@H]2CN(CCc3c([nH]c4ccccc34)[C@@](C(=O)OC)(c3cc4c(cc3OC)N(C)[C@H]3[C@@](O)(C(=O)OC)[C@H](OC(C)=O)[C@]5(CC)C=CCN6CC[C@]43[C@@H]65)C2)C1,–,inactive
COC(=O)c1cccc(C(=O)OC)c1,–,inactive
CC(=O)CC(C)=O,7.5% [at 81.1 µM] (inactive),–
CC1COc2c(N3CCN(C)CC3)c(F)cc3c(=O)c(C(=O)O)cn1c23 (stereo not given),-5.39% (inactive),–
Nc1ccc(O)cc1,–,25.5 µM (active) and inactive
CNC1(C)C2CCC(C2)C1(C)C (stereo not given),15.2% (inactive),–
CC(=O)Nc1ccc(C(=O)CCl)cc1,–,inactive and 54.9 µM (active)
CC(=O)O[C@]1(C(C)=O)CC[C@H]2[C@@H]3C[C@H](C)C4=CC(=O)CC[C@]4(C)[C@H]3CC[C@@]21C,–,inactive
O=Nc1ccc(Nc2ccccc2)cc1,–,55.3 µM (active) and 54.9 µM (active)
Cc1ccc(S(=O)(=O)Oc2ccc(N=Nc3ccc(-c4ccc(N=Nc5c(O)ccc6cc(S(=O)(=O)O)cc(S(=O)(=O)O)c56)c(C)c4)cc3C)cc2)cc1,-25.5% (inactive),–
O=Cc1ccc(Cl)cc1,5.01% (inactive),–
Oc1ccc(Cl)cc1Cc1cc(Cl)ccc1O,–,49 µM (active)

SMILES,"viability change, negative = cytotoxic",Potency
CO[Si](OC)(OC)c1ccccc1,-2.78% (inactive),–
Cc1c(O)cccc1C(=O)N[C@@H](CSc1ccccc1)[C@H](O)CN1C[C@H]2CCCC[C@H]2C[C@H]1C(=O)NC(C)(C)C,–,6.74 µM (active) and 26.6 µM (active)
CC(C)(C)c1ccccc1,11.6% (inactive),–
O=C(OCc1ccccc1)c1ccc(O)cc1,3.14% (inactive),–
CC1COC(=O)O1 (stereo not given),–,inactive
C1COC(NC(C2CC2)C2CC2)=N1,-12.9% (inactive),–
CCCCCCCCCCCCCC[P+](CCCC)(CCCC)CCCC,–,19.4 µM (active) and 24.5 µM (active)
CCN1CCCC1CNC(=O)c1cc(S(=O)(=O)CC)c(N)cc1OC (stereo not given),15.2% (inactive),–
Nc1nc(=S)c2[nH]cnc2[nH]1,-1.84% (inactive),–
CCCCN(CCO)CCCC,-20.6% [at 81.1 µM] (inactive),–
[Cl][In]([Cl])[Cl],–,inactive
NC(Cc1ccc(Cl)cc1)C(=O)O (stereo not given),0.639% [at 0.55 µM] (inactive),–
O=C1CC2(CCCC2)CC(=O)N1CCCCN1CCN(c2ncccn2)CC1,–,24.5 µM (active) and inactive
Nc1cc(Cl)c(-c2cc(Cl)c(N)cc2Cl)cc1Cl,–,43.6 µM (active) and 12.3 µM (active)
O=C(Cl)c1cccc(C(=O)Cl)c1,–,inactive
Cc1ccnc2c1NC(=O)c1cccnc1N2C1CC1,–,inactive
C#CC(C)(CC)OC(=O)c1ccccc1C(=O)O (stereo not given),25.5% (inactive),–
CCOc1ccc2c(c1)C(C)=CC(C)(C)N2,–,inactive
CCN(CC)C(=S)SSC(=S)N(CC)CC,–,0.0915 µM (active)
Oc1c(Cl)cc(Cl)cc1Sc1cc(Cl)cc(Cl)c1O,–,15.5 µM (active)
